Records with an inconclusive call do not appear. The source made the active and inactive calls. Calls follow the shape of the dose curve; as a rule, active = well fitted inhibition curve with a large enough effect; inconclusive = small, poorly fitted or top-dose-only effect; inactive = flat fitted curve, though single readings scatter.

What all share (experiment): qHTS profiling for inhibitors of Plasmodium falciparum proliferation (AID 504749); also: nearly all actives have a fitted effect of over 60% in size
Settings in all cases: P. falciparum in erythrocytes, SYBR Green DNA, 72 h; series mostly up to 28.7 µM

The test system of one assay is ATS95. The essentials:
(§1)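 P. falciparum-infected erythrocytes (0.3% parasitemia, 2.5% hematocrit) incubated with compound 72 h at 37 C, 5% CO2. Parasite DNA detected by SYBR Green after lysis, overnight at room temperature; normalised to 0.29 uM artemisinin and DMSO.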

The next assay has as its system CP201. The essentials: as §1
Another assay deals with CP215. The essentials: as §1
The next assay relates to CP262. The essentials: as §1
The subject of another assay is CP266. The essentials:
as §1

In another assay the test system is CP268. The essentials: as §1
The subject of the next assay is CP269. The essentials:
as §1

In another assay the test system is CP291. The essentials:
as §1

Another assay relates to CP297. The essentials:
as §1

For another assay, the system named is CP305. The essentials: as §1
A further assay has as its system CP315. The essentials:
as §1

The test system of the next assay is CP325. The essentials: as §1
The test system of a further assay is CP335. The essentials:
as §1

A further assay concerns DIV17. The essentials: as §1
The next assay deals with FAB9. The essentials:
as §1

Another assay deals with GB4. The essentials:
as §1

Another assay has as its system JCK. The essentials:
as §1

Another assay has as its system P94_40. The essentials: as §1
The test system of a further assay is PAD. The essentials: as §1
A further assay relates to TAB109. The essentials:
as §1
Potency is read from the fitted curve at half-maximal effect.

`CC1(C)S[C@@H]2[C@H](NC(=O)Cc3ccccc3)C(=O)N2[C@@H]1C(=O)O`: the Potency result with ATS95, in the assay on CP201, in the assay on CP215, in the assay on CP262, in the assay with CP266 and with CP268 was “inactive” throughout. Further, the Potency entry in the assay on CP269, in the assay on CP291, with CP297, with CP305, in the assay on CP315 and in the assay with CP325 was “inactive” in each case. Also, the Potency result in the assay on CP335, in the assay on DIV17, in the assay with FAB9, in the assay with GB4, with JCK and in the assay on P94_40 was “inactive” each time. Besides, the Potency result with PAD and in the assay with TAB109 was “inactive” in each case.

With `Cc1onc(-c2c(F)cccc2Cl)c1C(=O)N[C@@H]1C(=O)N2[C@H]1SC(C)(C)[C@H]2C(=O)O`, the Potency result in the assay with ATS95, with CP201, with CP215, with CP266, in the assay with CP268 and in the assay with CP269 was “inactive” each time. In addition, the Potency result in the assay on CP291, in the assay with CP297, with CP305, in the assay on CP325, in the assay with DIV17 and in the assay on FAB9 was “inactive” each time. Also, the Potency entry with GB4, with JCK, in the assay with P94_40, in the assay on PAD and in the assay with TAB109 was “inactive” in each case.

Take `C[C@H](CCC(=O)O)[C@H]1CC[C@@H]2[C@H]3[C@@H](C[C@@H](O)[C@]21C)[C@]1(C)CC[C@H](O)C[C@@H]1C[C@@H]3O`: the Potency result in the assay on CP201, in the assay with CP262, with CP266, in the assay with CP268, with CP269 and in the assay on CP291 was “inactive” throughout. In addition, the Potency entry in the assay with CP297, in the assay on CP305, in the assay with CP315, in the assay with CP325, in the assay on CP335 and in the assay with DIV17 was “inactive” in each case. Further, the Potency result in the assay with FAB9, in the assay on JCK, with PAD and in the assay on TAB109 was “inactive” each time.

With `CC(C)(C)c1ccc(CN2CCN([C@H](c3ccccc3)c3ccc(Cl)cc3)CC2)cc1`, the values for the Potency in the assay on CP335, with GB4 and in the assay with P94_40 were 3.38 µM (active), 15.1 µM (active) and 7.94 µM (active), respectively.

For `O=C(O)[C@@H](O)[C@@H](O)[C@H](O)C(=O)CO`, the Potency entry in the assay on ATS95, with CP201, with CP215, in the assay on CP262, in the assay on CP266 and in the assay with CP268 was “inactive” each time. Moreover, the Potency entry in the assay with CP269, in the assay with CP291, in the assay on CP297, in the assay with CP305, in the assay on CP325 and with CP335 was “inactive” throughout. Moreover, the Potency entry in the assay on DIV17, with FAB9, in the assay with GB4, in the assay on JCK, in the assay on P94_40 and with PAD was “inactive” throughout. Moreover, the Potency result in the assay on TAB109 is “inactive”.

The record behind these values is PubChem BioAssay (NCATS).
